In article PMC5836133, “The intracellular immune receptor Rx1 regulates the DNA-binding activity of a Golden2-like transcription factor” one finds binding signal data, which are given here for 109 sequences.

Whole data set: some 16,000 sequences, median “e-score” near -0.044, cut for the highest 2% near 0.38. Shown is part of a subset that was picked to be rich in the highest values.

The experiment concerns the target T1, GST-NbGlk1(82-244) (Nicotiana benthamiana).
T1 chain: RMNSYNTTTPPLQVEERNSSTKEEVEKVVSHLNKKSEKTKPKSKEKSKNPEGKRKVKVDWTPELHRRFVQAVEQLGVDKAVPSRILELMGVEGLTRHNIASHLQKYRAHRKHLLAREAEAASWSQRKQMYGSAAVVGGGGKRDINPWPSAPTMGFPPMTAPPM
The experiment is described as follows: protein-binding microarray; NbGlk1 is a Golden2-like transcription factor of Nicotiana benthamiana; high values mean tight binding. To be noted: protein: recombinant; tags: GST (pTH6838); dsDNA, one strand shown.
Turning to ATCGGGAA, the binding signal was found to be 0.276 ± 0.0291 E-score. Take AAATCCCT: the binding signal is 0.354 ± 0.00608 E-score. Take AGTAATCG: the binding signal was determined as 0.296 ± 0.00931 E-score. As to AATCTGAC, the binding signal is 0.417 ± 0.0317 E-score. As to ATGAGATA, the binding signal was determined as 0.20921 ± 0.000115 E-score. CAGATTCG: the binding signal came to 0.438 ± 0.0122 E-score. Regarding AATATTTG, the binding signal is 0.2529 ± 0.00132 E-score. Take AATCGCAT: the binding signal turned out to be 0.274 ± 0.0414 E-score. The value for ACAAGAGA was 0.277 ± 0.0453 E-score. As for AAGCGGAT, the binding signal was found to be 0.227 ± 0.0367 E-score. For the sequence AAATACGC, the binding signal was found to be 0.2039 ± 0.00167 E-score. On to AGATCTAA, for which the binding signal was 0.303 ± 0.0304 E-score. Take AATCCCCT: the binding signal amounted to 0.2621 ± 0.00234 E-score. The figure for ATATTTTA is 0.311 ± 0.0242 E-score; for AGATACCG it is 0.364 ± 0.0644 E-score. The value for AACAGATC was 0.305 ± 0.0266 E-score; that for ACAGATAT was 0.415 ± 0.0135 E-score; that for AGATCCAC was 0.287 ± 0.0119 E-score. For the sequence ATTCTGGA, the binding signal stood at 0.248 ± 0.0551 E-score. The figure for CAAATCCG is 0.389 ± 0.00882 E-score; for AGCAATCA it is 0.321 ± 0.00992 E-score.

On to ATATACGA, for which the binding signal came to 0.236 ± 0.0113 E-score. The figure for AATCTAAC is 0.413 ± 0.0271 E-score. On to AGATCGTA, for which the binding signal came out at 0.283 ± 0.0295 E-score. As to AGATCTAG, the binding signal was 0.349 ± 0.0106 E-score. Turning to AATCCATC, the binding signal stood at 0.367 ± 0.0565 E-score. For AATCACGT, the binding signal was found to be 0.304 ± 0.0574 E-score. ATCCAATA: the binding signal amounted to 0.324 ± 0.0209 E-score. In the case of ATATTTCC, the binding signal worked out at 0.369 ± 0.00928 E-score.

Turning to ATTCTATC, the binding signal is 0.261 ± 0.0903 E-score.

For the sequence CAATCAAA, the binding signal is 0.214 ± 0.036 E-score. On to AATCAACG, for which the binding signal was 0.247 ± 0.00961 E-score. As to ATTGCAGA, the binding signal was 0.253 ± 0.0406 E-score. Regarding AACGGATC, the binding signal is 0.25 ± 0.015 E-score. With ATATCCAT, the binding signal was 0.43 ± 0.00596 E-score. As to AAATCGCT, the binding signal was 0.295 ± 0.0508 E-score.

For the sequence AGGTAAAT, the binding signal was determined as 0.205 ± 0.0739 E-score. For the sequence ATCGAGAT, the binding signal is 0.327 ± 0.0101 E-score. For ATCGCGAG, the binding signal is 0.33 ± 0.00694 E-score. For ATTCGAAT, the binding signal is 0.221 ± 0.203 E-score. With ACCGAATC, the binding signal was found to be 0.363 ± 0.0171 E-score. Regarding ATCTAGAT, the binding signal was determined as 0.398 ± 0.0867 E-score. The figure for ACAAGATC is 0.2947 ± 0.00243 E-score. As to AAATTTTC, the binding signal was 0.273 ± 0.00676 E-score.

For the sequence ATCTCAAG, the binding signal turned out to be 0.256 ± 0.0583 E-score. With ATCTATAC, the binding signal stood at 0.231 ± 0.121 E-score. Take ACTTGGAT: the binding signal stood at 0.263 ± 0.0442 E-score. For AGATATGG, the binding signal stood at 0.373 ± 0.0298 E-score.

With ATAACGCA, the binding signal came out at 0.2 ± 0.0382 E-score. On to AATCACAG, for which the binding signal came to 0.3111 ± 0.000659 E-score. With ATTCGCCA, the binding signal worked out at 0.278 ± 0.00941 E-score. The figure for ACATAGAT is 0.223 ± 0.0149 E-score; for ATATTGAG it is 0.214 ± 0.00643 E-score; for CAATATCA it is 0.299 ± 0.00874 E-score. Consider AATCCGCG, for which the binding signal amounted to 0.396 ± 0.0375 E-score. On to AGATTTGG, for which the binding signal came out at 0.394 ± 0.0453 E-score. On to AAATCCCG, for which the binding signal came out at 0.435 ± 0.00616 E-score. On to AGAATCCC, for which the binding signal was 0.433 ± 0.00879 E-score. Take ATCGCGCA: the binding signal was 0.358 ± 0.0372 E-score. Take AAGATTTC: the binding signal amounted to 0.477 ± 0.00488 E-score. Turning to ATATCTGA, the binding signal came out at 0.399 ± 0.00857 E-score. The figure for ATCAGAAA is 0.272 ± 0.108 E-score; for ACGGGAAT it is 0.324 ± 0.00778 E-score. In the case of ATGTAGTA, the binding signal turned out to be 0.223 ± 0.0748 E-score. The figure for ATTCTGTC is 0.335 ± 0.0209 E-score. Take AATTTGCG: the binding signal was found to be 0.223 ± 0.0644 E-score. For ATTTGCAC, the binding signal amounted to 0.305 ± 0.0821 E-score. On to AAAATCCA, for which the binding signal stood at 0.454 ± 0.016 E-score. As to AAATTACA, the binding signal was determined as 0.281 ± 0.0554 E-score. The value for AAGCGATC was 0.294 ± 0.0444 E-score; that for ATTTATTA was 0.249 ± 0.00743 E-score; that for AATCGCGC was 0.311 ± 0.0585 E-score. As for ATTTGTAG, the binding signal was determined as 0.21 ± 0.125 E-score. Turning to ATTCTTAA, the binding signal came to 0.276 ± 0.0327 E-score. The value for AGGAATCG was 0.295 ± 0.0158 E-score. The figure for AGAAATCA is 0.3794 ± 0.00281 E-score; for ATTCTCGA it is 0.308 ± 0.0153 E-score; for ATATAAAA it is 0.212 ± 0.0169 E-score.

For AATCTCAA, the binding signal stood at 0.421 ± 0.0141 E-score. The value for ATATCTTC was 0.412 ± 0.0234 E-score; that for ATAATCCC was 0.212 ± 0.0485 E-score.

For AGGATATA, the binding signal worked out at 0.211 ± 0.0455 E-score.

As for CAAAAATC, the binding signal came to 0.399 ± 0.00565 E-score. The value for CAGATTCA was 0.293 ± 0.0151 E-score; that for AAATATGG was 0.272 ± 0.0577 E-score.

Consider AAATCAAC, for which the binding signal was found to be 0.349 ± 0.0103 E-score.

With AATTCTCT, the binding signal amounted to 0.225 ± 0.0473 E-score.

With ATCCACAA, the binding signal amounted to 0.29 ± 0.0043 E-score. On to ATATTACG, for which the binding signal came to 0.331 ± 0.0353 E-score.

With ATAGCGTA, the binding signal worked out at 0.266 ± 0.0123 E-score. Take ATTCTGTG: the binding signal came to 0.25 ± 0.0953 E-score. The value for AGGATTCG was 0.352 ± 0.0252 E-score; that for AGATCCCG was 0.32 ± 0.0375 E-score. The figure for ATCGAATC is 0.354 ± 0.00608 E-score; for AATTGCGT it is 0.233 ± 0.0124 E-score; for ATAGATAC it is 0.26 ± 0.0116 E-score. Take AATCTCGA: the binding signal came to 0.436 ± 0.00491 E-score. For the sequence ACGAATCG, the binding signal stood at 0.283 ± 0.0452 E-score.

In the case of AAATCCAA, the binding signal worked out at 0.426 ± 0.042 E-score. In the case of ATTTTCAC, the binding signal is 0.34 ± 0.0212 E-score. The value for AGTATTTG was 0.208 ± 0.054 E-score; that for CAATCCAG was 0.291 ± 0.00762 E-score. Take AACTGATT: the binding signal turned out to be 0.296 ± 0.0177 E-score. For ATATCACA, the binding signal was 0.369 ± 0.031 E-score.

With ATTTTCGA, the binding signal stood at 0.266 ± 0.0802 E-score.

AAATTCGA: the binding signal stood at 0.219 ± 0.058 E-score. The value for AGTAAGAA was 0.214 ± 0.0216 E-score. The figure for AAAATTTT is 0.271 ± 0.0157 E-score. As to ATCTTCCA, the binding signal was 0.319 ± 0.0516 E-score.
